Assay results reported in PubChem BioAssay (Tox21).
Inconclusive results are not listed. A call without a number means that no potency is given here. Unmarked numbers belong to inactive results. The source made the active and inactive calls. Calls follow the shape of the dose curve; as a rule, active = well fitted cell-killing curve with a large enough effect in the repeat runs; inconclusive = weak or mixed curves, or effect the other way; inactive = flat fitted curve, though single readings scatter.

Legend:
[1] = cAMP Responsive Elements (CRE) small molecule antagonists, cell-based qHTS assay: qHTS cell viability counter screen (AID 2060913); also: nearly all actives have a fitted effect of over 40% in size; also: potency is read from the fitted curve at half-maximal effect
Summary of the method: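 Cytotoxicity read in the same wells as the CRE-bla HEK293T antagonist assay: after 3 h compound with 0.25 uM NKH477 final and 2 h beta-lactamase substrate, CellTiter-Glo luminescence measured.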

[2] = cAMP Responsive Elements (CRE) small molecule agonists, cell-based qHTS assay: qHTS cell viability counter screen (AID 2060914); also: nearly all actives have a fitted effect of over 50% in size
Summary of the method: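 In the same wells as the reporter read, viability of CRE-bla HEK 293T cells was quantified by CellTiter-Glo luminescence after a 3 h compound exposure.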

CCCCCCC(=O)c1ccccc1
Potency [1]: inactive | Potency [2]: inactive

Clc1cc(Cl)c(-c2c(Cl)c(Cl)cc(Cl)c2Cl)cc1Cl
Potency [1]: inactive | Potency [2]: inactive

CNC1(C)C2CCC(C2)C1(C)C (centres undefined)
Potency [1]: inactive | Potency [2]: inactive

COc1ccccc1OC(=O)Oc1ccccc1OC
Potency [1]: inactive | Potency [2]: inactive

c1ccc2c(CC3=NCCN3)cccc2c1
Potency [1]: inactive | Potency [2]: inactive

Cc1ccccc1C(=O)N1CC/C(=N\OS(=O)(=O)O)c2ccc(Cl)cc21
Potency [1]: inactive | Potency [2]: inactive

CC(C)(C)c1cc(C=O)cc(C(C)(C)C)c1O
Potency [1]: inactive | Potency [2]: inactive

CCCCCCCCCCCCCCCCCCO
Potency [1]: inactive | Potency [2]: inactive

Cc1cc2cc3c(C)cc(=O)oc3c(C)c2o1
Potency [1]: inactive | Potency [2]: inactive

CCCCC(CC)COP(=O)(OCC(CC)CCCC)OCC(CC)CCCC (centres undefined)
Potency [1]: inactive | Potency [2]: inactive

OCCN1CCN(CCCN2c3ccccc3C=Cc3ccccc32)CC1
Potency [1]: inactive | Potency [2]: inactive

OCCCC1CCCCC1
Potency [1]: inactive | Potency [2]: inactive

CC1=NC(C)OC1C (centres undefined)
Potency [1]: inactive | Potency [2]: inactive

O=C(O)c1cc(-c2ccc(F)cc2F)ccc1O
Potency [1]: inactive | Potency [2]: inactive

CCc1ccc(O)c(OC)c1
Potency [1]: inactive | Potency [2]: inactive

Cc1ccc2nc(N)[nH]c(=O)c2c1Sc1ccncc1
Potency [1]: inactive | Potency [2]: inactive

CC(=O)N[C@H]1[C@H]([C@H](O)[C@H](O)CO)OC(C(=O)O)=C[C@@H]1N=C(N)N
Potency [1]: inactive | Potency [2]: inactive

CC(C)=CCCC(C)CCO (centres undefined)
Potency [1]: inactive | Potency [2]: inactive

COc1ccc(C#N)cc1
Potency [1]: inactive | Potency [2]: inactive

OCC1CCC(CO)CC1 (centres undefined)
Potency [1]: inactive | Potency [2]: inactive

Cc1[nH]nc2c1N=C(c1ccccc1Cl)c1cc([N+](=O)[O-])ccc1N2
Potency [1]: inactive | Potency [2]: inactive

C[CH2][Ge]([Cl])([CH2]C)[CH2]C
Potency [1]: inactive | Potency [2]: inactive

CCCCCC(C)O (centres undefined)
Potency [1]: inactive | Potency [2]: inactive

CN/C(=C\[N+](=O)[O-])NCCSCc1ccc(CN(C)C)o1
Potency [1]: inactive | Potency [2]: inactive

C[C@H]1O[C@@H](n2cc(F)c(=O)[nH]c2=O)[C@H](O)[C@@H]1O
Potency [1]: inactive | Potency [2]: inactive

CCCCOc1ccc(C(=O)CCN2CCCCC2)cc1
Potency [1]: inactive | Potency [2]: inactive

Cc1ccc(O)c([N+](=O)[O-])c1
Potency [1]: inactive | Potency [2]: inactive

COC(=O)CCCCC(=O)OC
Potency [1]: inactive | Potency [2]: inactive

COc1ccccc1[N+](=O)[O-]
Potency [1]: inactive | Potency [2]: inactive

COCCOCCOCCOCCO
Potency [1]: inactive | Potency [2]: inactive

CCc1cccc(C)c1N
Potency [1]: inactive | Potency [2]: inactive

OC1CCCc2ccccc21 (centres undefined)
Potency [1]: inactive | Potency [2]: inactive

CN(C)CCOCCO
Potency [1]: inactive | Potency [2]: inactive

CO[C@H]1C=CO[C@@]2(C)Oc3c(C)c(O)c4c(O)c(c(/C=N/N5CCN(C)CC5)c(O)c4c3C2=O)NC(=O)/C(C)=C\C=C[C@H](C)[C@H](O)[C@@H](C)[C@@H](O)[C@@H](C)[C@H](OC(C)=O)[C@@H]1C
Potency [1]: inactive | Potency [2]: inactive

Cc1ccc(C#N)cc1
Potency [1]: inactive | Potency [2]: inactive

CC(C)S
Potency [1]: inactive | Potency [2]: inactive

CC(=O)c1ccc(O)cc1
Potency [1]: inactive | Potency [2]: inactive

Cc1ccc(Nc2ccc(O)c3c2C(=O)c2ccccc2C3=O)cc1
Potency [1]: inactive | Potency [2]: inactive

CC(=O)Oc1ccccc1C(=O)O
Potency [1]: inactive | Potency [2]: inactive

CC(=O)OCC(=O)[C@H]1CC[C@H]2[C@@H]3CCC4=CC(=O)CC[C@]4(C)[C@H]3CC[C@]12C
Potency [1]: inactive | Potency [2]: inactive

CCCC(C)C(=O)O (centres undefined)
Potency [1]: inactive | Potency [2]: inactive

CCOc1ccc2c(c1)C(C)CC(C)(C)N2 (centres undefined)
Potency [1]: inactive | Potency [2]: inactive

OC1OCCOC1O (centres undefined)
Potency [1]: inactive | Potency [2]: inactive

CCCCC/C(C=O)=C\c1ccccc1
Potency [1]: inactive | Potency [2]: inactive

O=C(O)CNc1ccccc1
Potency [1]: inactive | Potency [2]: inactive

NC(N)=NC(N)=NCCc1ccccc1
Potency [1]: inactive | Potency [2]: inactive

CC(C)(C)NC(=O)[C@@H]1CN(Cc2cccnc2)CCN1C[C@@H](O)C[C@@H](Cc1ccccc1)C(=O)N[C@H]1c2ccccc2C[C@H]1O
Potency [1]: inactive | Potency [2]: inactive

OCC(CO)(CO)CO
Potency [1]: inactive | Potency [2]: inactive

N[C@@H](CCC(=O)O)C(=O)O
Potency [1]: inactive | Potency [2]: inactive

C/C=C/C(=O)O
Potency [1]: inactive | Potency [2]: inactive

O=[N+]([O-])c1cc([N+](=O)[O-])c2ccc(S(=O)(=O)O)cc2c1O
Potency [1]: inactive | Potency [2]: inactive

Cc1c(C(=O)O)cccc1[N+](=O)[O-]
Potency [1]: inactive | Potency [2]: inactive

O=C(NS(=O)(=O)/C=C/c1ccccc1)c1ccc(F)cc1Cl
Potency [1]: inactive | Potency [2]: inactive

c1ccc2c(c1)Oc1ccccc1S2
Potency [1]: inactive | Potency [2]: inactive

CN1CCN(C2=Nc3ccccc3Oc3ccc(Cl)cc32)CC1
Potency [1]: inactive | Potency [2]: inactive

C[C@@H](O)[C@H](N)C(=O)O
viability change, negative = cytotoxic [1]: -1.62% [at 18.9 µM] | activity change, negative = cytotoxicity [2]: -10.8% [at 18.9 µM]

O=C(Nc1ccc2c(O)c(N=Nc3ccc(N=Nc4ccc(S(=O)(=O)O)cc4)cc3)c(S(=O)(=O)O)cc2c1)c1ccccc1
Potency [1]: inactive | Potency [2]: inactive

CC(=O)Nc1cccc(N)c1
Potency [1]: inactive | Potency [2]: inactive

CCCCOC(=O)CCC(C)=O
Potency [1]: inactive | Potency [2]: inactive

CCCCCCCCCCCCCCCCCCCl
viability change, negative = cytotoxic [1]: -1.12% [at 8.39 µM] | activity change, negative = cytotoxicity [2]: -6.8% [at 8.39 µM]

O=C1CCc2cc(OCCCCc3nnnn3C3CCCCC3)ccc2N1
Potency [1]: inactive | Potency [2]: inactive

NC(N)=NC(=O)Cc1c(Cl)cccc1Cl
Potency [1]: inactive | Potency [2]: inactive

Cn1cnc([N+](=O)[O-])c1Sc1ncnc2nc[nH]c12
Potency [1]: inactive | Potency [2]: inactive

Cc1nc(C2CCCCC2)c(-c2ccc(S(N)(=O)=O)c(F)c2)o1
Potency [1]: inactive | Potency [2]: inactive

COc1ccc(CCN(C)CCCN2CCc3cc(OC)c(OC)cc3CC2=O)cc1OC
Potency [1]: inactive | Potency [2]: inactive

COC(=O)c1ccccc1C
Potency [1]: inactive | Potency [2]: inactive

CC1=NN(c2ccc(C(=O)O)cc2)C(=O)C1
Potency [1]: inactive | Potency [2]: inactive

CCCCOCCOCCOCCO
Potency [1]: inactive | Potency [2]: inactive

C=C(C)C(=O)OCCC[Si](OC)(OC)OC
Potency [1]: inactive | Potency [2]: inactive

O=C1Cc2ccccc2N1c1c(Cl)cccc1Cl
Potency [1]: inactive | Potency [2]: inactive

C=C(C)C(=O)OCCNC(C)(C)C
Potency [1]: inactive | Potency [2]: inactive

C1CCCNCCC1
Potency [1]: inactive | Potency [2]: inactive

O=C(O)c1cccc(Cl)c1Cl
Potency [1]: inactive | Potency [2]: inactive

CCCCC1CCC(=O)O1 (centres undefined)
Potency [1]: inactive | Potency [2]: inactive

CC(=O)Nc1cccc(O)c1
Potency [1]: inactive | Potency [2]: inactive

C[C@H](N)C(=O)N[C@@H](C)C(=O)NC1[C@H]2CN(c3nc4c(cc3F)c(=O)c(C(=O)O)cn4-c3ccc(F)cc3F)C[C@@H]12 (some centres undefined)
Potency [1]: inactive | Potency [2]: inactive

CC(C)CCCCCOC(=O)CCCCC(=O)OCCCCCC(C)C
Potency [1]: inactive | Potency [2]: inactive

F[Si-2](F)(F)(F)(F)F
Potency [1]: inactive | Potency [2]: inactive

CCC(C)(CCC(C)C)C(=O)[O][Sn]([CH3])([CH3])[O]C(=O)C(C)(CC)CCC(C)C (centres undefined)
Potency [1]: inactive | Potency [2]: inactive

CCCCCCCCCCCCCC(=O)O
Potency [1]: inactive | Potency [2]: inactive

CC(=O)N[C@@H](CO)C(=O)N[C@@H](CC(=O)O)C(=O)N[C@@H](CCCCN)C(=O)N1CCC[C@H]1C(=O)O
Potency [1]: inactive | Potency [2]: inactive

CC(=O)c1ccccc1
Potency [1]: inactive | Potency [2]: inactive

CCCC(=O)C(CC)Sc1ccoc1C (centres undefined)
Potency [1]: inactive | Potency [2]: inactive

CC(C)(C)OC(=O)N1C[C@@H](F)C[C@H]1C(=O)O
Potency [1]: inactive | Potency [2]: inactive

C[C@@H]1C[C@H]2[C@@H]3CCC4=CC(=O)C=C[C@]4(C)[C@@]3(F)[C@@H](O)C[C@]2(C)[C@@]1(O)C(=O)CO
Potency [1]: inactive | Potency [2]: inactive

CCO[Si](C)(C)OCC
Potency [1]: inactive | Potency [2]: inactive

CC(N)CCCC(C)(C)O (centres undefined)
Potency [1]: inactive | Potency [2]: inactive

CC(C)OC(=O)c1ccccc1C(=O)OC(C)C
Potency [1]: inactive | Potency [2]: inactive

Nc1cc(Cl)cc(S(=O)(=O)O)c1O
Potency [1]: inactive | Potency [2]: inactive

CCC(C)(C)C
Potency [1]: inactive | Potency [2]: inactive

Oc1cccc2ccccc12
Potency [1]: inactive | Potency [2]: inactive

CCC(C)(C)C(=O)O[C@H]1C[C@@H](C)C=C2C=C[C@H](C)[C@H](CC[C@@H]3C[C@@H](O)CC(=O)O3)[C@H]21
Potency [1]: inactive | Potency [2]: inactive

On1ccccc1=S
Potency [1]: 9.59 µM (active) | Potency [2]: inactive

CC(C)=C1CC[C@@H](C)CC1=O
Potency [1]: inactive | Potency [2]: inactive

C[C@]12C=CC(=O)C=C1CC[C@@H]1[C@@H]2C(=O)C[C@@]2(C)[C@H]1CC[C@]2(O)C(=O)CO
Potency [1]: inactive | Potency [2]: inactive

CCOC(=O)CCc1ccccc1
Potency [1]: inactive | Potency [2]: inactive

CC(C)COC(=O)/C=C/c1ccccc1
Potency [1]: inactive | Potency [2]: inactive

Cc1ncc(CO)c(CO)c1O
Potency [1]: inactive | Potency [2]: inactive

c1cc(C(c2ccc(OCC3CO3)cc2)c2ccc(OCC3CO3)cc2)ccc1OCC1CO1 (centres undefined)
Potency [1]: inactive | Potency [2]: inactive

C[C@@H](N)C(=O)O
Potency [1]: inactive | Potency [2]: inactive

c1ccc(Oc2ccccc2)cc1
Potency [1]: inactive | Potency [2]: inactive

Cn1cnc2c(=O)[nH]c(N)nc21
Potency [1]: inactive | Potency [2]: inactive
